Records with an inconclusive call do not appear. A number with no mark means an inactive call. The source made the active and inactive calls. Calls follow the shape of the dose curve; as a rule, active = well fitted inhibition curve with a large enough effect in the signal ratio in the repeat runs, with a control signal flat; inconclusive = weak or mixed curves, or effect the other way; inactive = flat fitted curve, though single readings scatter; the % refers to the signal ratio.
Biological target: D(2) dopamine receptor (Homo sapiens) (UniProt P14416)
Test: Dopamine D2 receptor (DRD2) small molecule antagonists, cell-based qHTS assay (AID 1963595)
Details: HEK293-DRD2 cAMP HTRF antagonist mode; series mostly up to 92.4 µM; activity change, negative = inhibition: at the top concentration
Excerpt: National Center for Advancing Translational Sciences [NCATS]
Division of Preclinical Innovation [DPI]
U.S. Environmental Protection Agency [EPA]
National Institutes of Environmental Health Sciences [NIEHS]
National Toxicology Program [NTP]
U.S. Food and Drug Administration [FDA]
DRD2 is the D2 subtype of the dopamine receptor, which is coupled to Gi subtype of G protein-coupled receptor. This G protein-coupled receptor inhibits adenylyl cyclase activity. The DRD2-HEK293 cell line stably expressing D2 dopamine receptor can be used for screening agonists and antagonists of interactions between D2 and its ligands. The Hek293-DRD2 cAMP assay is based on HTRF technology. It measures changes of cAMP accumulation in response to Gi coupled GPCR activation or inhibition.
Tox21 Assay Protocol Summary:
DRD2-Hek293 cells were dispensed at 600 cells/3uL/well in 1536-well white plates using a Multidrop Dispenser. After the assay plates were incubated at a 37 C/5% CO2 incubator for 24 h, 1 uL of Ro20-1724 at final concentration of 0.1 mM was transferred to the assay plate by a Flying Reagent Dispenser. Following Ro20-1724 addition, 23 nL of compound dissolved in DMSO, positive controls or DMSO only was added to the assay plates via Wako pintool station. The assay plates were incubated at room temperature for 10 min. Next, 1 uL of mixture of NKH477 (final concentration at 200 nM) and quinpirole (final concentration at 12 nM) was added into the plates. After the assay plates were incubated at room temperature for an additional 30 min, 2.5 ul/well of cAMP-d2 and 2.5 ul/well of anti-cAMP-cryptate were added respectively into the assay plates using a Flying Reagent Dispenser. The plates were incubated at room temperature for 1 h. The fluorescence intensity in the plates was measured at 340 nm excitation and 665 & 620 nm emission by an Envision plate reader.
% is scaled to controls: 0 for no effect and ±100 for the full control effect.

Sequence of D(2) dopamine receptor (Homo sapiens) (P14416 whole entry, looked up): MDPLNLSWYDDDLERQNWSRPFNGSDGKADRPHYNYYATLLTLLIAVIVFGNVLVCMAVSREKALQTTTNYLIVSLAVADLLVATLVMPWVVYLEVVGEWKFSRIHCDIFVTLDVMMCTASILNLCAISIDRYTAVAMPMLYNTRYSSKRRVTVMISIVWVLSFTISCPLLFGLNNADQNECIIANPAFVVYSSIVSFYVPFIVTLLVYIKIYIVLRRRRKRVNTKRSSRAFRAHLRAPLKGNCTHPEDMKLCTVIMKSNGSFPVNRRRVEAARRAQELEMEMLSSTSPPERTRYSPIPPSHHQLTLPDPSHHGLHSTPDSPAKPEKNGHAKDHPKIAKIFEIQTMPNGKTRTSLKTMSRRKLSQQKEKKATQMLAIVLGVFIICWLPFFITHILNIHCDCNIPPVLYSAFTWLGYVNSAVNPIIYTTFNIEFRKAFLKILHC

Row | Structure (SMILES) | activity change, negative = inhibition | Potency
1 | OC1(c2ccc(Cl)cc2)CCNCC1 | -3% [at 42.5 µM] | –
2 | C=C(CC)C(=O)c1ccc(OCC(=O)O)c(Cl)c1Cl | – | inactive
3 | N#CCc1cccc(C(F)(F)F)c1 | 4.8% | –
4 | COC(=O)c1ccc2cc(C(=O)OC)ccc2c1 | -2.05% [at 18.9 µM] | –
5 | Nc1cc([N+](=O)[O-])ccc1O | -15.3% | –
6 | CC(C[N+](C)(C)C)OC(N)=O (stereo not given) | -3.59% [at 42.5 µM] | –
7 | CC(C)C(=O)c1c(C(C)C)nn2ccccc12 | 7.08% [at 42.5 µM] | –
8 | CCCCC(CC)COC(=O)c1ccc(O)cc1 (stereo not given) | -20.2% | –
9 | Oc1ccccc1O | – | inactive
10 | C=C(C)C(=O)OCCCCCCOC(=O)C(=C)C | 10.1% | –
11 | C[N+]1([O-])CCOCC1 | 11.8% | –
12 | c1ccc(CCCc2ccncc2)cc1 | -0.745% | –
13 | Clc1cc(Cl)c(Cl)c(Cl)c1Cl | 18.6% | –
14 | CS(=O)(=O)O | 8.28% | –
15 | CCCC(C)CO (stereo not given) | 4.33% | –
16 | Cc1cc(C)cc(OCC2CNC(=O)O2)c1 (stereo not given) | 1.1% [at 42.5 µM] | –
17 | O=C(O)Cc1ccc(CCNS(=O)(=O)c2ccc(Cl)cc2)cc1 | 15.5% [at 42.5 µM] | –
18 | CN(C(=O)c1c(O)c2ccccc2n(C)c1=O)c1ccccc1 | 7.03% [at 42.5 µM] | –
19 | CCO[Si](C)(C)OCC | -4.37% | –
20 | Nc1ccc([N+](=O)[O-])c(C(F)(F)F)c1 | 6.52% [at 42.5 µM] | –

Row | Structure (SMILES) | activity change, negative = inhibition | Potency
21 | CC1(C)C(=O)N(Br)C(=O)N1Cl | 2.14% | –
22 | CCCCOCCCC | 2.82% | –
23 | NC[C@H]1O[C@H](O[C@H]2[C@H](O)[C@@H](O[C@H]3O[C@H](CO)[C@@H](O)[C@H](N)[C@H]3O)[C@H](N)C[C@@H]2N)[C@H](N)[C@@H](O)[C@@H]1O | 13% [at 18.9 µM] | –
24 | Cc1oncc1C(=O)Nc1ccc(C(F)(F)F)cc1 | – | inactive
25 | CC(=O)OCCOCCOCCOC(C)=O | – | inactive
26 | NC(=O)Nc1ccc(Cl)cc1 | 2.55% | –
27 | CC1=CCC(O)(C(C)C)CC1 (stereo not given) | 1.08% | –
28 | CCC(C)c1ccccc1O (stereo not given) | – | inactive
29 | CC1=C(C=O)C(C)(C)CC=C1 | 19.2% | –
30 | O=S(=O)(O)c1cc(O)c(O)c(S(=O)(=O)O)c1 | -0.667% | –
31 | CC(C)NCC(O)COc1cccc2ccccc12 (stereo not given) | – | inactive
32 | Nc1ccc(S(=O)(=O)Nc2ccc(Cl)nn2)cc1 | 4.38% [at 42.5 µM] | –
33 | CC(C)N=C(N)/N=C(\N)Nc1ccc(Cl)cc1 | 1.75% [at 42.5 µM] | –
34 | CCn1c2ccccc2c2ccccc21 | -1.72% | –
35 | ON=C1CCCCC1 | – | inactive
36 | Nc1cccc2c1CN(C1CCC(=O)NC1=O)C2=O (stereo not given) | 0.181% [at 42.5 µM] | –
37 | C=CCCC | -2.69% | –
38 | O=C(O)CNC(=O)c1ccc(CO)o1 | 0.729% | –
39 | Cn1cnc2c1c(=O)[nH]c(=O)n2C | – | inactive
40 | Cc1ccc(O)c([N+](=O)[O-])c1 | 0.114% | –
